Results with a measured potency or affinity are listed apart.
Legend:
[1] = system: Staphylococcus aureus; details: Concentration 32 ug.mL-1; ASSAY_TEST Inhibition of Bacterial Growth; detection method Absorption (OD600); MEDIA CAMHB; plate type 384well; NBS; CORNING #3640; time 18 hr
[2] = system: Escherichia coli; details: Concentration 32 ug.mL-1; ASSAY_TEST Inhibition of Bacterial Growth; detection method Absorption (OD600); MEDIA CAMHB; plate type 384well; NBS; CORNING #3640; time 18 hr

SMILES	Inhibition [1] [%]	Inhibition [2] [%]
CC(=O)O[C@H]1C[C@@]2(C)C(C[C@@H](O)C3[C@@]4(C)CC[C@@H](OC(=O)CCCCCO[N+](=O)[O-])[C@@H](C)C4CC[C@@]32C)/C1=C(\CCC=C(C)C)C(=O)OCc1ccccc1 (some centres not stated)	6.22	-6.82
CC(=O)O[C@H]1C[C@@]2(C)C(C[C@@H](O)C3[C@@]4(C)CC[C@@H](O)[C@@H](C)C4CC[C@@]32C)/C1=C(\CCC=C(C)C)C(=O)On1nnc2ccccc21 (some centres not stated)	73.87	-6.08
CC(=O)O[C@H]1C[C@@]2(C)C(C[C@@H](O)C3[C@@]4(C)CC[C@@H](OC(=O)c5ccccc5C(=O)Nc5ccc(N)cc5)[C@@H](C)C4CC[C@@]32C)/C1=C(\CCC=C(C)C)C(=O)OCc1ccccc1 (some centres not stated)	7.06	1.09
CC(=O)O[C@H]1C[C@@]2(C)C(C[C@@H](O)C3[C@@]4(C)CC[C@@H](OC(=O)C(N)CC(C)C)[C@@H](C)C4CC[C@@]32C)/C1=C(\CCC=C(C)C)C(=O)OCc1ccccc1 (some centres not stated)	-0.87	-4.43
CC(=O)O[C@H]1C[C@@]2(C)C(C[C@@H](O)C3[C@@]4(C)CC[C@@H](OC(=O)CO[N+](=O)[O-])[C@@H](C)C4CC[C@@]32C)/C1=C(\CCC=C(C)C)C(=O)OCc1ccccc1 (some centres not stated)	5.41	4.14
CC(=O)O[C@H]1C[C@@]2(C)C(C[C@@H](O)C3[C@@]4(C)CC[C@@H](OC(=O)CCC(=O)Oc5ccc(CCO[N+](=O)[O-])cc5)[C@@H](C)C4CC[C@@]32C)/C1=C(\CCC=C(C)C)C(=O)OCc1ccccc1 (some centres not stated)	-9.31	-12.6
